Source: PubChem (several laboratories)
An excerpt weighted towards active compounds, which were near 3.6% of everything screened.
Anthrax LF inh2 = Bacillus anthracis LF protease inhibitors, primary screen, biochemical, multiplex microsphere, MLPCN library. multiplex microsphere protease cleavage assay. inhibition, % at 10 µM. hit rate 0.12% among 360,000; also: plate controls were buffer without enzyme for full effect and enzyme alone for no effect
Target sequence (P15917 whole entry, looked up): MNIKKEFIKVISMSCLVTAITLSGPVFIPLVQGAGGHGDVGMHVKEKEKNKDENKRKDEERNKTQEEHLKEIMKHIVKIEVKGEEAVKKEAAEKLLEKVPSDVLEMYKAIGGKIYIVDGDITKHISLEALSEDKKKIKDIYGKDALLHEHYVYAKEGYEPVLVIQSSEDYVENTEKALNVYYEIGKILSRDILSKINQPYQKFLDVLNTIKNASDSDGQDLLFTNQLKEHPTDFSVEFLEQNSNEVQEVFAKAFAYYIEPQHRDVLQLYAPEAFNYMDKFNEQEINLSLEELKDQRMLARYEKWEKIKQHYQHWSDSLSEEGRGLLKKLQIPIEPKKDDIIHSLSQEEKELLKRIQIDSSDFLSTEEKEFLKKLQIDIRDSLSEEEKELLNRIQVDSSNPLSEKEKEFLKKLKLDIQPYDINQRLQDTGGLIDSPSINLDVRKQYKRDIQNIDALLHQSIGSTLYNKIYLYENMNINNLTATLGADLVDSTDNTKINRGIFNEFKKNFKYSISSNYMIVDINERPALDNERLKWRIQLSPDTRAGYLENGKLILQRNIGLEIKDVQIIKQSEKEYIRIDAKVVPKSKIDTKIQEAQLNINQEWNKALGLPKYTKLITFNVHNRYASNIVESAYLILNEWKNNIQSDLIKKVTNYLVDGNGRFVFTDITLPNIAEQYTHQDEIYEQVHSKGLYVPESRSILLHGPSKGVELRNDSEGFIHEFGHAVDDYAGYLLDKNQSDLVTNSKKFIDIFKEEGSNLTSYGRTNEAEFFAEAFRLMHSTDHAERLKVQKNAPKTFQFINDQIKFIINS
Autofluor counter = counter-screen for toxin protease inhibitors: compound fluorescence; AID 624483; hit rate 3.1% among 360,000; compound autofluorescence counterscreen, microsphere flow cytometry; active compounds read high; fluorescence intensity (concentration not given with the values); in the data active = fluorescence intensity above about 16000; inconclusive = no clear call, values can overlap the other calls
BoNT F protease = BoNT/F light chain protease inhibitors, primary screen, biochemical, flow cytometry, MLPCN library; inhibition, % at 10 µM; Botulinum neurotoxin type F light chain protease (Clostridium botulinum); Multiplex microsphere protease cleavage assay; AID 588497, 2011; hit rate 0.22% among 360,000; in the data active = inhibition above about 35%, passing the limit was not always enough; inconclusive = no clear call, values can overlap the other calls; also: plate controls were buffer without enzyme for full effect and enzyme alone for no effect
MazEF act = activators of E. coli MazEF toxin-antitoxin RNase, primary screen, biochemical, fluorescence, uHTS. Endoribonuclease toxin MazF (Escherichia coli (strain K12)), P0AE70. FAM/BHQ RNA-DNA oligo cleavage fluorescence, 5 h. activation, % at 20 µM. hit rate 0.32% among 350,000. AID 504720, 2011; in the data active = activation above about 50%
BoNT-A LC inh2 = BoNT/A light chain protease inhibitors, primary screen, biochemical, flow cytometry, MLPCN library | AID 588499, 2011 | multiplex microsphere protease substrate cleavage | hit rate 0.17% among 360,000 | inhibition, % at 10 µM; also: plate controls were buffer without enzyme for full effect and enzyme alone for no effect
Starred values were filed as active, the others as inactive; ? = inconclusive; . = not tested or not shown. Rule as the data show it, unless noted: active = inhibition above about 30%; inconclusive = no clear call, values can overlap the other calls; inactive = below that.

SMILES	Anthrax LF inh2	Autofluor counter	BoNT F protease	MazEF act	BoNT-A LC inh2
Cn1nc(C(F)(F)F)c(C(=O)Nc2ccc(F)cc2F)c1Sc1ccc(C(F)(F)F)cc1	-1	22356*	2	-7	2
Cc1cc(SCC(=O)c2cccs2)nc2c(C)cccc12	-9	16902*	-1	-11	-3
Cc1c(NS(C)(=O)=O)c(=O)n(-c2ccccc2)n1C	-3	3673	-11	-7	-1
Cc1ccc(-c2nc3ccccc3c(=O)n2CCCN2CCOCC2)cc1	2	4429	-15	-5	-2
COc1ccc2cc3cc(C(=O)NCCCN4CCOCC4)oc3nc2c1	-3	2791	-19	4	0
CC1(c2ccccc2)CC(C)(C)N2C(=O)C3(C(C#N)=C(N)Oc4cc(O)ccc43)c3cccc1c32 (configuration not stated)	-3	8403	-4	-7	-1
O=C(c1ccc(F)cc1)N1CCC(N2CCOCC2)CC1	-2	4684	-12	2	-1
Cc1ccc(Cc2c(-c3cccc(Br)c3)nc3c(C)cc(Br)cn23)cc1	2	4290	-4	.	2
NC(=O)C1CCN(c2nc(C3CC3)nc3c2nnn3Cc2ccccc2Cl)CC1	-3	25043*	-5	-1	?
CC(=O)OC[C@@H]1CN(Cc2ccccc2)C[C@H](n2cnc3c(NCC(C)C)ncnc32)O1	-6	3722	0	.	0
CCCCn1c(CCn2nc(C)c(Br)c2C)n[nH]c1=S	0	23887*	0	0	-2
CC(C)NS(=O)(=O)c1ccc(NC(=O)CCc2ccccc2)cc1	-6	21469*	6	3	4
COc1ccc(C(=O)NCCc2nnc(SCC(=O)Nc3ccccc3C(C)C)n2C)cc1	-3	20025*	0	2	0
Cn1c(=O)c2cc(NC(=O)NCc3ccc(Cl)cc3Cl)ccc2n1Cc1ccc(F)cc1	-3	2773	-5	.	0
CCCn1c(CN2CCN(C(=O)c3ccco3)CC2)nc2cc(S(=O)(=O)N(C)C)ccc21	-3	4326	1	-8	0
C[C@H](O)[C@@H]1CN2CCc3c([nH]c4ccccc34)[C@@H]2C[C@@H]1N(C)C(=S)NCCc1ccccc1	-1	12944	-32	.	37*
Cc1nc(N)sc1-c1csc(Nc2ccc(Cl)cn2)n1	-5	16519*	11	-6	12
CCc1nnc(NC(=O)C2CCN(c3nc(C)cc(C)n3)CC2)s1	-2	24756*	-6	9	-3
Cc1ccc(C2=NCCn3c2c2ccc(C(F)(F)F)cc2[n+]3[O-])cc1	-8	2970	0	6	0
Cc1ccc(C)c(Cn2nnc3c(=O)[nH]c(C(=O)NCc4ccco4)nc32)c1	-9	22656*	1	-8	2
O=C(OCc1cccc(F)c1)c1ccc2c(c1)-c1ccccc1C2=O	3	22813*	3	3	4
O=C(CSCCc1ccccn1)Nc1ccccn1	-5	3293	-6	-22	0
Cc1ccc(S(=O)(=O)N2CCCCC2C)cc1[N+](=O)[O-] (configuration not stated)	-1	3249	17	9	2
CC(=O)c1cccc(S(=O)(=O)N2CCCC(c3nc(-c4ccc(C)o4)no3)C2)c1 (configuration not stated)	-2	17085*	-3	-12	?
O=C(CCCCCN1C(=O)c2ccccc2C1=O)Nc1nccs1	1	21980*	2	-10	2
SMILES	Anthrax LF inh2	Autofluor counter	BoNT F protease	MazEF act	BoNT-A LC inh2
CCOC(=O)C1=CN(Cc2cccc(F)c2)S(=O)(=O)N(CC)C1CCc1ccccc1 (configuration not stated)	-4	3802	-2	4	0
COC(=O)C1CCN(S(=O)(=O)CCNC(=O)c2ccc(F)cc2)CC1	.	.	.	-9	.
COC(=O)C(C)n1nc(C)n(-c2ccc(C)cc2)c1=O (configuration not stated)	-2	22187*	4	1	2
O=S1(=O)CCC(N2CCOCC2)C1 (configuration not stated)	-4	23902*	-4	1	?
CCC(c1nnnn1CCOC)N(Cc1cc2cc(C)c(C)cc2[nH]c1=O)CC1CCCO1 (configuration not stated)	-2	15328	-2	10	3
C[C@H](CO)N1C[C@H](C)[C@@H](CN(C)Cc2ccc(C(=O)O)cc2)OCc2cnnn2CCCC1=O	-4	3447	2	4	0
O=C(N/N=C/c1ccccc1)c1ccc(N2CCCC2=O)cc1	-10	6605	-8	5	0
O=C(OCC(=O)N1CCC(Cc2ccccc2)CC1)c1cc(Br)ccc1O	-3	3766	-1	-3	0
CCOc1ccc(C2C(C#N)=C(C)NC3=C2C(=O)c2ccccc23)cc1 (configuration not stated)	4	22424*	4	11	3
N#C/C(=C(/O)c1ccco1)c1nc2ccccc2s1	-17	3187	?	-9	-1
O=C(OCC(=O)N1CCN(c2ccccc2)CC1)c1cccc(Cl)c1	-5	23047*	-4	-2	?
COc1ccc(-n2c(/C=C/c3ccc(O)cc3)nc3ccccc3c2=O)cc1	.	.	.	34	.
Cc1cc(C)n(-c2nc3c(c(=O)[nH]c(=O)n3C)n2Cc2cccc(Br)c2)n1	0	4282	-1	-6	0
Cc1cccc(CN(C)C[C@@H]2OCc3cnnn3CCCC(=O)N([C@H](C)CO)C[C@H]2C)c1	-5	3494	5	1	0
CC(C)(C)NC(=O)C(c1ccco1)N(Cc1ccc(F)cc1)C(=O)c1snc(C(N)=O)c1N (configuration not stated)	-2	10395	2	2	0
Cc1ccc(C(=O)n2cnnc2N)cc1	0	21599*	-6	2	?
Cc1cccc(-c2nnc3n2N=C(c2ccccc2)CS3)c1	0	20710*	-2	-1	?
Cc1ccc(NC(=O)CNc2cccc(Br)c2)cc1S(=O)(=O)N1CCOCC1	-1	3488	-2	-5	0
O=[N+]([O-])c1ccc2nccn2c1	1	24475*	-2	5	-2
CCOCCCNC(=O)c1ccc(N(C)S(=O)(=O)c2ccc(OC)cc2)cc1	2	11197	1	7	0
